PubChem BioAssay AID651658 (Broad Institute, 2012)
Screen size: about 340,000 compounds; about 5,100 (1.5%) were called active. The sample as a whole holds a higher share of actives than the screen did. A number with no mark means an inactive call.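 Rule for the calls: active = mean Tm shift, scaled 0 neutral to 100 positive control, at about 1.3% or above, every replicate too (limit read from the data); inconclusive = no clear call, values can overlap the other calls; inactive = the rest.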

molecular target: Fibroblast growth factor 22 (Homo sapiens) (UniProt Q9HCT0); assay: FGF22 ligand-induced thermal stabilization – biophysical, thermal shift, single point, FGF22 synaptogenesis inhibitor project, primary screen (AID 651658); conditions: recombinant FGF22 thermal shift, SYPRO orange fluorescence; at 9.99 µM; hits give high values; percent of sucrose octasulfate shift, DMSO zero
Sequence (Q9HCT0 whole entry, looked up): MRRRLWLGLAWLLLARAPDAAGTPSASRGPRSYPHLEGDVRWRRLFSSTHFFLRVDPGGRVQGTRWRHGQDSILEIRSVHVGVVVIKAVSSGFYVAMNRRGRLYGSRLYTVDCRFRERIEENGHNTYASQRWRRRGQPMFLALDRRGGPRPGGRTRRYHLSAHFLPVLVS

| SMILES | activity (Tm shift, normalised) |
| --- | --- |
| C[C@@H](O)C#Cc1ccc([C@H]2[C@@H](CO)N3CCCCN(S(=O)(=O)c4ccccc4)C[C@@H]23)cc1 | -0.117% |
| C[C@@H]1CCCCO[C@@H](CN(C)S(=O)(=O)c2ccccc2)[C@H](C)CN([C@H](C)CO)C(=O)c2cc(NC(=O)Nc3ccc4c(c3)OCO4)ccc2O1 | -0.98% |
| C[C@H](CO)N1C[C@H](C)[C@H](CN(C)CC2CCCC2)Oc2ncc(Br)cc2C1=O | -0.016% |
| COc1ccc(-c2ccccc2[C@H]2[C@@H](CO)N(C(=O)C3CCC3)[C@H]2C#N)cc1 | -0.131% |
| COc1cc(C(=O)Nn2c(CC(C)C)nc3ccccc3c2=O)cc(OC)c1OC | 0.375% |
| COc1ccc(CCN2C(=O)[C@@]3(Cc4ccccc42)c2ccccc2C(=O)N(Cc2ccccc2C(F)(F)F)[C@H]3c2ccc(CO)cc2)cc1 | -0.145% |
| C[C@@H]1CCCCO[C@H](CN(C)C(=O)NC2CCCCC2)[C@H](C)CN([C@H](C)CO)C(=O)c2cc(NC(=O)c3ccncc3)ccc2O1 | 0.182% |
| O=C(CN1CCCCCC1)Nc1ccc(Br)cc1[N+](=O)[O-] | -0.021% |
| O=C(C[C@H]1CC[C@@H]2[C@H](COC[C@@H](O)CN2C(=O)Nc2ccc(C(F)(F)F)cc2)O1)NCCc1ccncc1 | -0.088% |
| O=C(Nc1c2c(nc3ccccc13)CCCC2)c1ccccc1Br | 44.2% (active) |
| CO[C@@H]1CN(C)C(=O)c2cc(NC(=O)c3ccccc3F)ccc2OC[C@H](C)N(C(C)=O)C[C@@H]1C | 0.052% |
| O=C(NCCNc1ccc([N+](=O)[O-])cc1)c1cccc2c(Br)cccc12 | 0% |
| C[C@@H]1CN([C@H](C)CO)S(=O)(=O)c2ccc(C3=CCCC3)cc2O[C@@H]1CN(C)C(=O)C1CCC1 | 0.141% |
| CO[C@@H]1CN(C)C(=O)c2cc(NC(=O)C3CC3)ccc2OC[C@@H](C)N(Cc2nccs2)C[C@@H]1C | 0.295% |
| CCCC#Cc1ccc([C@H]2[C@H]3CN(C(=O)Nc4cccc(F)c4)CC(=O)N3[C@H]2CO)cc1 | 0.366% |
| CCn1c(SCC(=O)N(C)C2CCS(=O)(=O)C2)nnc1-c1cccs1 (stereo unspecified) | 43.9% (active) |
| CCCNC(=O)N(C)C[C@H]1Oc2ncc(-c3ccccc3F)cc2C(=O)N([C@@H](C)CO)C[C@H]1C | 0.186% |
| COc1cccc(/C=C2/SC(=S)N(CC(=O)NC3C=CS(=O)(=O)C3)C2=O)c1 (stereo unspecified) | -0.111% |
| COc1ccccc1N(CC(=O)Nc1ccccc1C(=O)N1CCCC1)S(C)(=O)=O | 41.8% |
| O=C(CNC(=O)c1cccnc1)N/N=C/c1cc(Br)c(O)c(Br)c1 | 0.674% |
| COc1ccc(C(=O)COC(=O)COc2ccc(C)c(C)c2)cc1 | 0.002% |
| CCn1c(SCC(=O)Nc2nccs2)nnc1-c1ccco1 | 43.5% (active) |
| COc1ccc(S(=O)(=O)N(CC(=O)N/N=C/c2ccc(C(=O)O)cc2)Cc2ccccc2)cc1OC | -0.204% |
| COc1ccccc1C(=O)Nn1c(-c2cccs2)nc2ccccc2c1=O | 43.8% (active) |

| SMILES | activity (Tm shift, normalised) |
| --- | --- |
| O=C(CNC1CCCCC1)NCC1(c2ccccc2)CCCC1 | 43% (active) |
| O=C1/C(=C/c2ccc3c(c2)OCO3)CCC/C1=C\c1ccc2c(c1)OCO2 | 26.1% (active) |
| COC(=O)N/N=C/c1ccc(-c2ccc(Cl)c(Cl)c2)o1 | -0.262% |
| CC(C)c1ccc(OCC(O)CN2CCN(c3ccccn3)CC2)cc1 (stereo unspecified) | -0.21% |
| Cc1nc2ccc(NC(=O)c3cccc(S(=O)(=O)N4CCOCC4)c3)cc2s1 | 1.04% |
| COCc1c(N)c(C)nc(Cl)c1C#N | 43% (active) |
| COc1ccc(Cn2c(=O)oc3ccccc32)cc1 | -0.205% |
| CN(C)C(=O)C[C@@H]1CC[C@H](NC(=O)NC2CCCC2)[C@H](CO)O1 | -0.148% |
| COc1ccc2c3c(n(C)c2c1)[C@@H](CO)NCC31CCN(CC2CCCC2)CC1 | -0.076% |
| O=C(CCl)N(Cc1cccc([N+](=O)[O-])c1)c1cccc(Cl)c1 | 43.2% (active) |
| Cc1cc(C(=O)O)ccc1[N+](=O)[O-] | 0.06% |
| C(=N\Nc1ccc2ccccc2n1)/c1ccc2c(c1)OCO2 | 41.5% |
| Cc1ccc(NC(=O)Cn2cnc3c(OCc4ccccc4)ncnc32)cc1C | 0.021% |
| C[C@H]1CCCCO[C@@H](CN(C)Cc2ccccc2)[C@@H](C)CN([C@@H](C)CO)C(=O)c2cc(NC(=O)CCCN(C)C)ccc2O1 | -0.026% |
| COCC(=O)N1CC[C@H]2[C@H](CO)Nc3ccc(-c4ccc(C(=O)N(C)C)cc4)cc3[C@H]21 | -0.374% |
| C[C@@H]1CN([C@H](C)CO)C(=O)c2cc(NS(=O)(=O)c3ccccc3)ccc2O[C@@H](C)CCCCO[C@H]1CN(C)C(=O)C1CCCCC1 | -0.338% |
| CNC[C@@H]1Oc2ccc(NC(=O)C3CCCCC3)cc2C(=O)N([C@@H](C)CO)C[C@H]1C | 1.59% (active) |
| CO[C@@H]1CN(C)C(=O)c2ccc(NC(=O)Nc3c(C)noc3C)cc2OC[C@H](C)N(CC2CC2)C[C@H]1C | 0.073% |
| O=[N+]([O-])c1ccc2oc(-c3cccc(O)c3)nc2c1 | 43.2% (active) |
| Cn1c(=O)n(C)c2cc(S(=O)(=O)Nc3ccc(F)cc3)ccc21 | -0.198% |
| O=C(Nc1cccc2ccccc12)c1[nH]c(-c2ccccc2)c2c1C(=O)N(C1CC1)C2=O | -0.298% |
| O=C(NCC1CC1)[C@H]1[C@H](CO)[C@H]2Cn3c(ccc(/C=C/c4ccccc4)c3=O)[C@@H]1N2C(=O)C1CCC1 | 0.006% |
| C[C@H](O)C#Cc1cnc2c(c1)C(=O)N([C@H](C)CO)C[C@@H](C)[C@H](CN(C)CC1CCCCC1)O2 | -0.028% |
| C[C@@H]1CN([C@@H](C)CO)C(=O)Cc2cc(NS(C)(=O)=O)ccc2O[C@H]1CN(C)S(=O)(=O)c1ccc(F)cc1 | 0.13% |
